This is a sample that favours compounds with a hit; in the whole collection about 4% have one here.
Arbovirus inh = arbovirus infection inhibition. AID 1251. arbovirus infection cell-based antiviral screen. 200,000 tested, 0.37% active. inhibition, % at 10 µM; in the data active = inhibition above about 30%
Measles CPE = protection of cells from measles virus; Measles virus-infected cells, CPE protection, absorbance; protection (pct of control), % at 4 µM; 140,000 tested, 1.5% active; AID 841; in the data active = protection mostly above about 24%, no sharp cut-off; inactive = mostly below about 26%
KCC2 mod = modulates chloride dependent transport by human KCC2. B-score of Tl+ flux slope (higher = more flux/activation; lower = inhibition) at 10 µM. AID 1456. 190,000 tested, 2.2% active. Q9H2X9. KCC2 cells, thallium flux FluoZin-2 fluorescence;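 active = thallium flux slope and its plate-corrected score both differing from the plate sample mean at a set confidence after two filtering rounds, in either direction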;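 also: slope of fluorescence scaled to starting intensity during 10 to 20 s after thallium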
ROMK primary = modulators of human ROMK potassium channel | Tet-inducible ROMK, thallium flux fluorescence; actives lie on both sides | B-score at 10 µM | 130,000 tested, 2% active | AID 1918;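 active = signal ratio slope over the read window, or its plate-corrected B-score, at least 3 SD from the plate mean, either direction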;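 also: B-score of the F/F0 ratio slope over 7 to 12 s after thallium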
Target sequence (P48048 whole entry, looked up): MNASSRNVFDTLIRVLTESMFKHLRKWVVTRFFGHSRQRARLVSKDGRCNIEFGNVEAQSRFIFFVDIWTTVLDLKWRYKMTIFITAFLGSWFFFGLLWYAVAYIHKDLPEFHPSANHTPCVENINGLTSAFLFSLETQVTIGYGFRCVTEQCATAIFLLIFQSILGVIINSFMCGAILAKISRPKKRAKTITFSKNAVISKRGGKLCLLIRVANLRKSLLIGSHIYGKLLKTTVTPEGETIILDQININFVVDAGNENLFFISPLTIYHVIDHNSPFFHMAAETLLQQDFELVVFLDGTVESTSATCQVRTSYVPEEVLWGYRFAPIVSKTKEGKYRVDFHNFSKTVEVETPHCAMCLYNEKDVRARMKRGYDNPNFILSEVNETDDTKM
HSV replic up = HSV replication enhancement. HSV replication augmentation in cells, fold increase. maximum fold increase. 220,000 tested, 0.005% active; in the data active = maximum fold increase above about 1.5; inconclusive = no clear call, values can overlap the other calls; tested in PC3 cells
KCC2 sec1 = confirmation of human KCC2 transport modulators | normalised thallium flux (F/F0 slope) at 10 µM | HEK293-KCC2, thallium flux, FluoZin2 fluorescence; stronger effect = higher value | 3,700 tested, 15% active | AID 1713 | shares compounds with KCC2 mod;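 active = thallium flux slope above the same plate's solvent-only control mean plus 3 SD; inconclusive = the two replicate wells disagree; inactive = no significant difference from solvent-only control wells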
KCC2 bumet counter = thallium flux persisting under bumetanide in KCC2 cells, counter-screen secondary assay | shares compounds with KCC2 mod | HEK293-KCC2 + bumetanide/ouabain, thallium flux FluoZin2; stronger effect = higher value | normalized thallium flux at 10 µM | 3,700 tested, 49% active;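 active = thallium entry rate above the same plate's blocked-transporter control wells by more than 3 SD; inconclusive = the two repeat wells disagree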;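 also: raw slope of fluorescence over initial fluorescence between 10 and 20 s after thallium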
KCC2 secondary2 = KCC2 (human) modulation, second secondary assay | shares compounds with KCC2 mod | HEK293-KCC2, thallium flux FluoZin2 fluorescence; actives lie on both sides; F/F0 rise rate, 10–20 s post-thallium | normalized thallium flux at 10 µM | 3,700 tested, 23% active | AID 1715;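 active = thallium flux slope more than 3 SD above or below the plate's solvent-only control mean, mostly below; inconclusive = the two repeat wells disagreed; inactive = no significant shift from solvent-only controls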;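 also: raw slope with 0.1% DMSO as baseline and bumetanide as block control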
HEK293 Tl flux = counter-screen for KCC2 modulators: effect in parental HEK293 cells; shares compounds with KCC2 mod; thallium flux FluoZin2, ouabain; baseline-ratio fluorescence slope, 10–20 s after thallium; thallium flux rate (normalised fluorescence) at 10 µM; 3,700 tested, 46% active;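 active = thallium flux rate significantly above the same plate's solvent-only control wells, beyond their mean plus 3 SD; inconclusive = the two replicate wells gave conflicting results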
KCC2 ouabain = modulates human KCC2 on retest with ouabain. shares compounds with KCC2 mod. 3,700 tested, 48% active. raw Tl+ flux slope (below DMSO = inhibition, above = activation) at 10 µM. HEK293-KCC2, thallium flux FluoZin2 fluorescence; bidirectional: low = inhibitor, high = activator. AID 1717;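 active = thallium flux slope beyond 3 SD from same-plate DMSO control mean in most replicates, usually higher, sometimes lower; inconclusive = repeat tests gave conflicting results; inactive = no significant difference from controls in most replicates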;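 also: slope of initial-normalized fluorescence between seconds 10 and 20 after thallium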
HEK293 Tl flux2 = parental HEK flux effect, counter-screen 2; HEK293 parental, thallium flux FluoZin-2 fluorescence slope; 3,700 tested, 33% active; thallium flux slope at 10 µM; shares compounds with KCC2 mod;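 active = thallium flux slope above the same plate's solvent-control mean plus 3 SD in both duplicate wells; inconclusive = duplicate wells that disagreed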;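 also: run without ouabain in cells lacking the KCC2 cotransporter; slope of fluorescence scaled to its starting value between 10 and 20 s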
Starred values were filed as active, the others as inactive; i = inactive; u = inconclusive; x = no result shown.

SMILES	Arbovirus inh	Measles CPE	KCC2 mod	ROMK primary	HSV replic up	KCC2 sec1	KCC2 bumet counter	KCC2 secondary2	HEK293 Tl flux	KCC2 ouabain	HEK293 Tl flux2
O=c1[nH]c(=O)n(C2CCCO2)cc1Br (stereo unspecified)	17	6	3.9*	x	i	0.0087	0.0071	0.034	0.0078	0.021	0.01
CCCn1c(N)c(C(=O)CSc2nnc(Cc3ccccc3)o2)c(=O)n(C)c1=O	4	27	-8.8*	x	i	0.0068	0.0049	0.02*	0.0086	0.015*	0.012
COc1ccc(C(c2nnnn2Cc2cccs2)N2CCN(c3ccccc3F)CC2)cc1 (stereo unspecified)	2	18	-4.1*	x	i	0.0068	u	u	0.0076	0.018*	0.011
CCN1C(=O)/C(=C/c2ccc(N3CCCC3)cc2)NC1=S	4	9	4.1	-0.55	u	x	x	x	x	x	x
CC(NCc1ccc(F)cc1)C(=O)Nc1cc(S(=O)(=O)N2CCCCC2)ccc1Cl (stereo unspecified)	13	x	-4.7*	0.92	i	0.01	0.008*	u	0.0064	0.016*	0.01
COc1ccc(CN(CCN(C)C)c2ccccn2)cc1	2	26	2.3	x	i	x	x	x	x	x	x
O=S(=O)(Nc1ccc(Cl)cc1)c1ccc(N2CCOCC2)c(NC(=S)NCCN2CCOCC2)c1	16	x	1.1	-0.5	i	x	x	x	x	x	x
CC1(C)Oc2ccc(C(=O)N3CCCC3)cc2N(CC(=O)NCc2ccccc2)C1=O	0	6	0.29	0.59	i	x	x	x	x	x	x
Nc1nc(-c2ccccc2)c(C(=O)Nc2ccccc2)s1	-2	x	0.0019	0.45	i	x	x	x	x	x	x
CC(C)(CO)CNC(=O)c1ccc(OC2CCN(C(=O)C3CC3)CC2)cc1	4	x	0.083	-0.034	i	x	x	x	x	x	x
Cn1c(C(=O)NCCCN2CCc3ccccc3C2)cc2c(=O)n(C)c3ccccc3c21	-22	8	x	x	i	0.0058	0.0054	0.023*	0.0078	u	0.012
CCn1c(=O)c2cc(C(=O)N(C)c3ccc(OC)cc3OC)sc2c2ccccc21	x	x	-2.1	x	i	x	x	x	x	x	x
COc1ccc(NC(=S)Nc2ccc(S(N)(=O)=O)cc2)c(OC)c1	-1	x	0.21	-0.6	i	x	x	x	x	x	x
N#CC(C#N)=C(Nc1ccc(F)cc1)SCc1cccc(F)c1	-11	8	-5.1*	-0.37	i	0.005	u	0.025*	u	0.014*	0.0091*
O=C(NCCc1ccccc1)[C@@H]1CC=C[C@@H]2CCN(Cc3ccccc3)C(=O)[C@@H]21	x	x	x	x	i	x	x	x	x	x	x
CCCN1Cc2cccc(C(=O)Nc3ccc(C)cc3)c2C1=O	0	10	x	-0.47	i	0.0058	0.0043	0.028	0.0073	0.018	0.0099
Cc1ccc(C)c2c(N)c3c(nc12)CCCCC3 (tested in a mixture with another compound)	11	x	-0.4	0.37	i	x	x	x	x	x	x
CC(C)(C)c1ccc(C(=O)/C=C2\NC(=O)CS2)cc1	-8	2	31*	0.11	i	0.0074	0.049*	0.05*	0.035*	0.043*	0.037*
COc1ccc(/C=C2\SC(=S)N(NC(=O)c3ccncc3)C2=O)cc1OC	-4	x	-0.34	-1.3	i	x	x	x	x	x	x
C=CCNC(=S)N/N=C(\C)c1ccc(OC)cc1	-7	4	2.9	0.18	i	x	x	x	x	x	x
O=C1Cc2ccccc2C(=O)N1CCc1ccccc1	-1	9	x	x	i	0.0067	0.0047	0.028	0.0074	0.018	0.011
Cc1occc1-c1nnc(SCC(=O)N2CCOCC2)n1Cc1ccco1	0	23	6.4*	0.016	i	0.0092	0.0062	0.035	0.008	0.022	0.01
O=C(NC(=S)Nc1cc(S(=O)(=O)N2CCOCC2)ccc1N1CCOCC1)C1CCCC1	-3	x	-0.37	0.2	i	x	x	x	x	x	x
COC(=O)c1ccc(Cl)c(NC(=O)CN(c2ccccc2)S(=O)(=O)c2ccc(OC)cc2)c1	-1	10	-4.4*	x	i	0.01	0.0063	u	0.0041	0.019*	0.011
O=C(CC(C(=O)N1CCc2ccccc21)n1ccnc1)N1CCc2ccccc2C1 (stereo unspecified)	7	11	-6.2*	x	x	u	0.0049	0.024*	0.0069	u	0.01
SMILES	Arbovirus inh	Measles CPE	KCC2 mod	ROMK primary	HSV replic up	KCC2 sec1	KCC2 bumet counter	KCC2 secondary2	HEK293 Tl flux	KCC2 ouabain	HEK293 Tl flux2
Cc1[nH]c(=S)sc1Cc1ccc(F)cc1	-5	0	40*	0.32	i	0.0056	0.12*	0.084*	0.089*	0.1*	0.067*
CCOc1ccc(C(C(=O)NC2CCCC2)N(CCCO)C(=O)c2ccc(-c3ccccc3)[nH]2)cc1 (stereo unspecified)	-27	x	-5.7*	-0.63	i	0.0087	0.0053	u	0.0038	0.017*	0.011
O=[N+]([O-])c1ccc(-c2nc(=S)c3c(o2)CCCC3)cc1	0	10	34*	0.83	i	0.018*	0.027*	0.038	0.033*	0.042*	0.016*
CC1=NN(C(=O)c2ccc(Br)cc2)C(O)(C(F)(F)OC(F)(F)F)C1 (stereo unspecified)	-6	16	6.1*	-0.052	x	0.0094	0.0099*	0.031	0.0088*	0.029*	u
O=C(NC(=S)NCCC1=CCCCC1)c1ccc(Br)o1	1	x	59*	-0.61	i	u	0.066*	0.075*	0.077*	0.077*	0.07*
CC(=O)Nc1ccc(C(=O)N2CCCC2)cc1	1	2	-4.5*	x	i	0.0061	0.0047	0.03	0.0081	0.019	0.011
CCn1c(-c2csc3c2CCC(C)C3)n[nH]c1=S (stereo unspecified)	2	23	11*	x	i	0.0071	0.027*	0.035	0.024*	0.03*	0.014*
CC(C)(C)c1ccc(OCc2ccc(C(=O)NCc3cccnc3)o2)cc1	0	x	-0.15	-0.078	i	x	x	x	x	x	x
CCC(=O)Nc1nc2ccccc2n1CCN1CCOCC1	5	5	x	0.36	x	x	x	x	x	x	x
Cc1nnc(SCC(=O)N(C)C2CCCCC2)s1	-8	x	-0.14	0.033	i	x	x	x	x	x	x
COc1cc(OC)cc(C(=O)Nc2c(C)nn(-c3ccccc3)c2C)c1	-7	x	-0.9	0.93	i	x	x	x	x	x	x
Clc1ccc(Cc2nc(-c3cccnc3)no2)cc1	-17	26	x	x	i	x	x	x	x	x	x
CCOc1ccc2nc(CN3CCN(Cc4ccsc4)C(CCO)C3)ccc2c1 (stereo unspecified)	17	x	-0.78	-0.63	i	x	x	x	x	x	x
Brc1ccc(CSc2nnc(-c3ccccn3)n2Cc2ccco2)cc1	-11	-1	x	0.027	i	0.0081	u	u	0.0045*	u	0.0073*

Screening data from PubChem BioAssay.
